The whole screen tested about 48,000 compounds, of which about 13,000 (27%) showed an effect of 50% or more. This is one part of the list.
tested on: Wolbachia pipientis; assay: Anti-Wolbachia Cell-Based Screen; assay type: functional; design: scale not given: in the data most compounds retested in dose-response had high values; conditions: 5 µM

Compared with `CC(=O)N1CCC2(CC1)c1ncc(-c3cccnc3)n1CCN2C`, `Cc1cnc(N2CCC3(CCCCN3C)C2)nc1.O=C(O)C(F)(F)F` (configuration not stated) is lower in “Percent Effect” value: 84.46% for the first, -23.72% for the second.

Compared with `CC1CN(CCc2ccncc2)CCO1` (configuration not stated), `CCC1CCCCN1CCc1ccncc1` (configuration not stated) is lower in “Percent Effect” value: 124.6% for the first, -22.38% for the second.

First: c1ccc2c(c1)CCC21CN(CCc2ccncc2)CCO1 (configuration not stated)
Second: O=C(O)C(F)(F)F.O=C(O)C(F)(F)F.O=C1NCC[C@]12CN(Cc1ccncc1)C[C@H]2c1ccccc1
The “Percent Effect” value of the first is lower: -6.517% for the first, 4.919% for the second.

Compared with `CC(C)=CCN1C(=O)[C@H]2CC[C@@H]1CN(Cc1cccnc1N)C2`, `Nc1ncccc1CN1C[C@@H]2CC[C@H](C1)N(CC1CC1)C2=O` is lower in “Percent Effect” value: 18.56% for the first, 7.202% for the second.

First: COc1cccc(CC(C)NC(=O)NCc2ccn(C)c2)c1 (configuration not stated)
Second: Cc1ccccc1CNCC(O)c1ccc(OC(C)C)cc1 (configuration not stated)
The “Percent Effect” value of the first is lower: -0.6382% for the first, 14.53% for the second.

Compared with `O=C(NCC1CC[C@@]2(CNCCOC2)O1)c1cccnc1` (some centres not stated), `Cl.Cl.c1cncc(COC[C@@H]2CCC[C@@]23CNCCO3)c1` is higher in “Percent Effect” value: -3.368% for the first, 86.08% for the second.

Going from `CN(C)C(=O)CN1CC[C@@H]2O[C@@H](COCc3cccnc3)CC[C@@H]21.O=C(O)C(F)(F)F.O=C(O)C(F)(F)F` to `O=C(O)C(F)(F)F.O=C(O)C(F)(F)F.c1cncc(COC[C@@H]2CCC[C@]23CNCCO3)c1`, the “Percent Effect” value rises from -11.44% to 101.8%.

First: O=C(O)C(F)(F)F.c1cc(COC[C@H]2CCC[C@]23CNCCO3)ccn1
Second: COC[C@@H]1CCC[C@]12CN(Cc1cccc(C)n1)CCO2.O=C(O)C(F)(F)F.O=C(O)C(F)(F)F
The “Percent Effect” value of the first is higher: 99.79% for the first, 6.622% for the second.

First: CCN(Cc1cccnc1)CC1CCCO1 (configuration not stated)
Second: CCc1cc(CN(C)C(=O)CN2CC(Cc3ccccc3)CC2=O)on1 (configuration not stated)
The “Percent Effect” value of the first is lower: -10.66% for the first, 4.825% for the second.

First: O=C(O)C(F)(F)F.O=C(O)C(F)(F)F.O=C1NCC[C@]12CN(Cc1cccnc1)C[C@H]2c1ccccc1
Second: O=C(N[C@H]1CN(Cc2cccs2)[C@@H]2CCCO[C@H]12)c1cccnc1.O=C(O)C(F)(F)F.O=C(O)C(F)(F)F
The “Percent Effect” value of the first is lower: -5.552% for the first, -1.494% for the second.

First: CC(C)(C)c1cc(=O)[nH]c(C2(N)CCCC2)n1
Second: CC(C)N1C(=O)C2(CCN(C)CC2)c2cc(F)ccc21.Cl
The “Percent Effect” value of the first is higher: 3.211% for the first, -32.23% for the second.

Going from `CC[C@H]1CN2CC[C@H]1C[C@@H]2CNC(=O)Nc1cccc(C(F)(F)F)c1` to `O=S(=O)(NC[C@H]1C[C@@H]2CCN1C[C@@H]2CN1CCCCC1)c1ccccc1`, the “Percent Effect” value falls from -2.454% to -3.393%.

Compared with `Cc1noc(CN2CC=C(c3cnn(C4CCS(=O)(=O)C4)c3)CC2)n1` (configuration not stated), `O=c1[nH]ccn1CCCN1CC=C(c2cnn(-c3ccccc3)c2)CC1` is higher in “Percent Effect” value: -14.25% for the first, 2.052% for the second.

Going from `CCOc1ccc(-c2cc(CCN)ccc2OC)cc1` to `COc1ccc(F)cc1C(=O)C1CCCN(Cc2ccc(C)s2)C1` (configuration not stated), the “Percent Effect” value falls from 7.711% to -15.99%.

Going from `CN1C[C@H](NC(=O)c2cscn2)[C@@H]2OCCC[C@@H]21.O=C(O)C(F)(F)F` to `Cl.O=C(N[C@H]1CN[C@H]2CCCO[C@H]21)c1cscn1`, the “Percent Effect” value falls from 111.9% to 6.195%.

First: CNCC[C@H]1CC(C)(C)Oc2ccc(C)cc21
Second: Cc1cc(CC(=O)N2CCN(C)[C@@H]3CS(=O)(=O)C[C@@H]32)ccc1F
The “Percent Effect” value of the first is higher: 99.82% for the first, -18.64% for the second.

Compared with `COCc1cn(C[C@H]2C[C@@H]3CCN2C[C@@H]3C(=O)N2CCOCC2)nn1`, `COCCN1CCN(S(=O)(=O)C2CC2)Cc2cccnc21` is higher in “Percent Effect” value: -6.421% for the first, 114% for the second.

Going from `O=C(CN1CCN(C(=O)Cc2ccc3c(c2)OCCO3)CC1)NC1CC1` to `NC(=O)CN1CCCN(C(=O)Cc2ccc3c(c2)OCO3)CC1`, the “Percent Effect” value falls from 5.479% to -4.573%.

First: Cc1[nH]c2c(C)cccc2c1CC(=O)N(C)CCN(C)C.O=C(O)CC(O)(CC(=O)O)C(=O)O
Second: CN(C)CCN(C)C(=O)Cc1ccc2c(c1)OCCO2.O=C(O)CC(O)(CC(=O)O)C(=O)O
The “Percent Effect” value of the first is lower: 103% for the first, 107.5% for the second.

Going from `CN(C)CCN(C(=O)Cc1ccc2c(c1)OCCO2)C1CCN(C)CC1.O=C(O)CC(O)(CC(=O)O)C(=O)O` to `CC(C)CN1CCC2(CC1)C(=O)Nc1ccc(C(=O)N(C)C)cc12.O=C(O)C(F)(F)F`, the “Percent Effect” value falls from 109% to -3.196%.

Compared with `CC(C)NC(=O)c1ccc2c(c1)C1(CCN(C(C)C)CC1)C(=O)N2.O=C(O)C(F)(F)F`, `CNC(=O)c1ccc2c(c1)C1(CCN(C(C)C)CC1)C(=O)N2.O=C(O)C(F)(F)F` is lower in “Percent Effect” value: 106.4% for the first, 95.47% for the second.

Going from `CNC(=O)[C@H]1C[C@@H]2CN(C(=O)c3ccc(C)nc3)C[C@@H]2N1C(C)C.O=C(O)C(F)(F)F.O=C(O)C(F)(F)F` to `Cc1cccc(CN2CCN3C[C@H](Oc4cccnc4)C[C@H]3C2)n1.O=C(O)C(F)(F)F.O=C(O)C(F)(F)F.O=C(O)C(F)(F)F`, the “Percent Effect” value falls from 4.326% to -1.606%.

Compared with `CC(C)NC(=O)c1ccc2c(c1)C1(CCN(C)CC1)C(=O)N2.O=C(O)C(F)(F)F`, `CC(C)CN1CCC2(CC1)C(=O)Nc1ccc(C(=O)NC(C)C)cc12.O=C(O)C(F)(F)F` is lower in “Percent Effect” value: 109.7% for the first, 99.87% for the second.

Compared with `CNC(=O)c1ccc2c(c1)C1(CCN(CC(C)C)CC1)C(=O)N2.O=C(O)C(F)(F)F`, `CCCS(=O)(=O)N1CCN(CCOC)c2nc(C)ccc2C1.O=C(O)C(F)(F)F` is higher in “Percent Effect” value: -7.062% for the first, 12.9% for the second.

Compared with `CNC(=O)[C@H]1C[C@H]2OCC[C@H]2N(CC2CC2)C1.O=C(O)C(F)(F)F`, `COCCN1CCN(S(=O)(=O)C2CC2)Cc2ccc(C)nc21.O=C(O)C(F)(F)F` is higher in “Percent Effect” value: -3.474% for the first, 0.9634% for the second.

Going from `O=C(NCC1CC1)C1CCC2(CCNCC2)C1` (configuration not stated) to `COC(=O)NCC1CCC2(CCNCC2)O1.Cl` (configuration not stated), the “Percent Effect” value falls from -14.8% to -32.05%.

Going from `CCS(=O)(=O)c1nnc([C@@H](N)Cc2ccccc2)o1` to `CC(=O)c1cc(CC(=O)N2CCN(CCOc3ccccc3)CC2)cs1`, the “Percent Effect” value falls from 144% to -5.45%.

First: COCCN1CCN(S(C)(=O)=O)Cc2cccnc21
Second: CCS(=O)(=O)N1CCN(CCOC)c2ncccc2C1
The “Percent Effect” value of the first is lower: 94.34% for the first, 117.1% for the second.

Compared with `Cc1cccc(CN2CCN3C[C@H](Oc4cncnc4)C[C@H]3C2)n1.O=C(O)C(F)(F)F.O=C(O)C(F)(F)F`, `O=C(O)C(F)(F)F.O=C(O)C(F)(F)F.c1ccc(CN2CCN3C[C@H](Oc4cncnc4)C[C@H]3C2)nc1` is lower in “Percent Effect” value: 126.4% for the first, 117.2% for the second.

Going from `Fc1cccc(O[C@@H]2C[C@H]3CN(Cc4ccccn4)CCN3C2)c1.O=C(O)C(F)(F)F.O=C(O)C(F)(F)F` to `Cc1nc(CN2CCN3C[C@H](Oc4cncnc4)C[C@H]3C2)cs1.O=C(O)C(F)(F)F.O=C(O)C(F)(F)F`, the “Percent Effect” value rises from -1.961% to 123.6%.

Going from `c1ccc(CN2CCN3C[C@H](Oc4cccnc4)C[C@H]3C2)nc1` to `Cn1ccnc1CN1CCN2C[C@H](Oc3cncnc3)C[C@H]2C1.O=C(O)C(F)(F)F.O=C(O)C(F)(F)F`, the “Percent Effect” value rises from -1.108% to -0.7067%.
